Assay outcomes as filed in PubChem BioAssay.
Rows were chosen to be rich in hits. Some 2.9% of all compounds tested hit in one or more screens of this group.
PAFAH1B3 inh: inhibitors of human PAFAH1B3; Q15102; recombinant PAFAH1B3, FP-rhodamine probe, fluorescence polarization; inhibition, % at 3.39 µM; 340,000 tested, 0.28% active; AID 492972;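 active = inhibition above the screen-wide average of all tested compounds plus 3 SD, cut at about 25% in these data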;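 note: 0% = enzyme with DMSO only and 100% = wells lacking PAFAH1B3 protein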
PAFAH2 FP inh: inhibitors of human PAFAH2 | Q99487 | recombinant PAFAH2, FP-rhodamine activity probe, fluorescence polarization | inhibition, % at 3.39 µM | 340,000 tested, 0.99% active | AID 492956;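 active = inhibition above the mean over all tested compounds plus 3 SD, cut at about 30% in these data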;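 note: inhibitors block probe labeling of enzyme so polarization drops; 0% = enzyme with DMSO and 100% = wells lacking PAFAH2 protein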
pPAFAH FP inh: inhibitors of human plasma PAF acetylhydrolase (pPAFAH) | 330,000 tested, 1.5% active | recombinant pPAFAH, FP-rhodamine probe fluorescence polarization | inhibition, % at 3.39 µM;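 active = inhibition above the mean inhibition across the screen plus 3 SD, cut at about 25% in these data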;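 note: inhibitors block binding of the rhodamine activity-based probe so polarization drops; 0% = enzyme with DMSO and 100% = wells lacking pPAFAH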
LYPLA1 inh: LYPLA1 (human) inhibition in PME1 counter-screen | inhibition, % at 5.9 µM | 320,000 tested, 0.16% active | recombinant LYPLA1, FP-Rh probe fluorescence polarization | AID 2174 | O75608;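 active = inhibition above the mean of all tested compounds plus 3 SD, set per campaign, cut at about 14% in these data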;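 note: inhibitors block serine hydrolase probe labeling of LYPLA1 so polarization falls; 0% = enzyme with DMSO and 100% = wells lacking LYPLA1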
Target sequence (O75608 whole entry, looked up): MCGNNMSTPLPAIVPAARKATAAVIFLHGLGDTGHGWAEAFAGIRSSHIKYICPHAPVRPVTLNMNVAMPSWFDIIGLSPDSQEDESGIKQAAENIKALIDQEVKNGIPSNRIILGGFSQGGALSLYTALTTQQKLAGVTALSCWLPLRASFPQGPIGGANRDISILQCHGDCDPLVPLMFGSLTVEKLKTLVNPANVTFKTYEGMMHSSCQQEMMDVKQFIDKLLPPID
PAFAH1B2 inh: blocks human PAF acetylhydrolase 1b catalytic subunit 2 | P68402 | 340,000 tested, 1.2% active | inhibition, % at 3.39 µM | recombinant PAFAH1B2, FP-rhodamine activity probe, fluorescence polarization | AID 492953;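 active = inhibition above the mean of all tested compounds plus 3 SD, cut at about 24% in these data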;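 note: 0% = enzyme with DMSO and 100% = wells lacking PAFAH1B2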
LYPLA2 inh: LYPLA2 (human) inhibition in PME1 counter-screen | O95372 | recombinant LYPLA2, FP-Rh probe fluorescence polarization | inhibition, % at 5.9 µM | 320,000 tested, 0.38% active | AID 2177;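 active = inhibition above the screen-wide mean plus 3 SD, limit set per campaign, cut at about 26% in these data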;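 note: 0% = LYPLA2 with DMSO and 100% = wells lacking LYPLA2 enzyme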
Target sequence (O95372 whole entry, looked up): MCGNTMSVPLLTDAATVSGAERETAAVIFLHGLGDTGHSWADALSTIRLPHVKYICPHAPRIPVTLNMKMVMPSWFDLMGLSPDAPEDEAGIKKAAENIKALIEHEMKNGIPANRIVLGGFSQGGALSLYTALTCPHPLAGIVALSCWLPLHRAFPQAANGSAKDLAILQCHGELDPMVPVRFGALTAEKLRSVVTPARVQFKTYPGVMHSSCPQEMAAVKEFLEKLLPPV
Starred values were filed as active, the others as inactive; nt = no result shown.

SMILES | PAFAH1B3 inh | PAFAH2 FP inh | pPAFAH FP inh | LYPLA1 inh | PAFAH1B2 inh | LYPLA2 inh
CC1(C)CC(NC(=O)c2cccc(S(=O)(=O)Nc3cccc(Cl)c3)c2)CC(C)(C)N1 | 8 | -4 | 27* | 0 | -2 | -3
COc1cc(C(=O)ON=C2C(C)=CC(=O)C=C2C)cc(OC)c1OC | 9 | 83* | 5 | -3 | 7 | -3
CCCCCC(O)(c1ccc(OC)cc1)C(CN1CCOCC1)c1ccccc1 (stereo unspecified) | 6 | -5 | 4 | 1 | 9 | -8
Cc1ccc([N+](=O)[O-])cc1-c1ccc(/C=C(\C#N)c2[nH]nc(N)c2C#N)o1 | 5 | 22 | 30* | 5 | 2 | 9
CSc1nc2c(c(=O)n1Cc1ccccc1)SC(C)C2 (stereo unspecified) | 8 | 4 | -2 | 1 | -2 | 6
O=C(O)c1cc(O)c2c(c1)[C@@H]([C@H]1c3cc(C(=O)O)cc(O)c3C(=O)c3c(O[C@@H]4O[C@H](CO)[C@@H](O)[C@H](O)[C@H]4O)cccc31)c1cccc(OC3O[C@H](CO)[C@@H](O)[C@H](O)[C@H]3O)c1C2=O (stereo partly specified) | 76* | 86* | 97* | 28* | 78* | 90*
O=C(O)CN1C(=O)C(=O)N(Cc2cccc(F)c2)C1=O | -5 | 1 | 3 | 1 | -1 | -1
O=C(Nc1ccc(Cl)c(Cl)c1)Nc1ccc(N2CCCC2)c(S(=O)(=O)Nc2ccccc2Cl)c1 | -7 | -84 | 11 | -29 | 4 | -29
COc1cccc(-c2nc(-c3ccccc3)c(-c3ccccc3)[nH]2)c1OCC(=O)O | 14 | 22 | nt | nt | 24* | nt
Cc1ccc(SC[C@H](Cc2ccccc2)N2CCN(C)CCC2=O)cc1 | 2 | 4 | nt | nt | 10 | nt
Cc1cc2c(cc(C(=O)OCC(=O)NCc3ccco3)n2C)s1 | 2 | 18 | -6 | -2 | 5 | 0
O=c1c2c3c(sc2[nH]c(=S)n1Cc1ccco1)CCC3 | 3 | 19 | 25* | -3 | 3 | -2
Nc1nonc1-n1nnc(C(=O)N/N=C/c2ccccc2)c1CSc1ccccc1 | nt | nt | -7 | -1 | nt | -2
O=C(O)CCC(=O)N1CCc2cc(S(=O)(=O)N3CCCCC3)ccc21 | 7 | 11 | 4 | 2 | 3 | 0
O=C1CCC(=O)N1c1ccc(S(=O)(=O)Nc2ccc(Br)cc2)cc1 | -4 | -10 | 33* | 3 | 6 | 11
COCCN(C(=O)c1ccc(OCC(C)C)cc1)c1c(N)n(Cc2ccccc2)c(=O)[nH]c1=O | -10 | -14 | 31* | 2 | 0 | 5
CC(C)[C@H](N)c1nnc(SCc2ccc(Cl)cc2)o1 | 6 | -6 | -1 | -4 | 34* | 5
O=C(CCl)N1c2ccccc2Oc2ccc3ccccc3c21 | 30* | 30* | nt | nt | 24 | nt
O=C(COc1ccccc1[N+](=O)[O-])OCC(=O)c1ccc(Br)s1 | 1 | 13 | 26* | nt | 2 | nt
CC(C)(C)c1ccc(OCC(=O)NCc2ccco2)c(Br)c1 | 3 | 13 | 28* | -1 | 15 | 4
O=C(NCC1COCCO1)c1cc(COc2c(F)cccc2F)on1 (stereo unspecified) | 3 | 0 | 25* | -1 | -2 | -9
Cc1ccc2nc(N3CCOCC3)c(C=O)cc2c1 | 17 | 0 | 0 | 1 | 7 | 2
CCOc1cc(/C=N/N=C2/NC(=O)C(CC(=O)O)S2)ccc1OCc1ccc(Cl)cc1Cl (stereo unspecified) | 7 | 17 | 26* | -5 | 9 | -2
Cc1[nH]n(-c2ncc(-c3ccc(Cl)cc3)s2)c(=O)c1C(c1ccc(Cl)cc1)C(C#N)C#N (stereo unspecified) | 13 | 25 | 29* | 0 | 7 | 4
O=C1CS/C(=N\C(=O)N2c3ccccc3Sc3ccccc32)N1 | -1 | -5 | 26* | 1 | 25* | 3
CCCCc1ccc(C2C3=C(CC(C)(C)CC3=O)NC3=C2C(=O)c2ccccc23)cc1 (stereo unspecified) | 16 | -7 | 27* | -12 | -5 | -6
O=C(CCNS(=O)(=O)c1ccccc1)OCC(=O)c1ccc(Cl)cc1 | 1 | 2 | 26* | 0 | 16 | -3
COc1ccc(C(=O)NC2CCCc3c2cnn3-c2cc(F)cc(F)c2)c(OC)c1OC (stereo unspecified) | 6 | 8 | 9 | -5 | 4 | -10
CCOC(=O)c1cc2sc(C)cc2n1CC(=O)NCCc1ccccc1 | -2 | 5 | 2 | 0 | 2 | 4
CCCCC1=CC2=CC(=O)C(C)(OC(=O)c3cnc4ccccc4n3)C(=O)C2=CO1 (stereo unspecified) | nt | nt | 57* | 23* | nt | 25
